# Source: PubChem
# A selection: hits, their analogues and other compounds. The true share with any hit is near 7.4%.
# Luc counter = counter-screen: inhibitors of Kinase-Glo firefly luciferase | Q27757 | Kinase-Glo luciferase, ATP luminescence, 8 min | hit rate 0.28% among 200,000 | Potency, µM (doses to about 38.3 µM), for the others: at the highest dose activity change, negative = inhibition, usual class: inhibitors; also: % is scaled to controls: 0 for no effect and ±100 for the full control effect; nearly all actives have a fitted effect of over 60% in size
#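 Light output from Kinase-Glo luciferase with luciferin and 10 uM ATP in 50 mM imidazole pH 7.2, KCl, MgCl2, Tween 20, BSA; compound pin-delivered, 8-min ambient incubation, then luminescence read.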
# Rab9 promoter act = activates the Rab9 promoter | hit rate 2.8% among 320,000 | Huh7 Rab9 promoter-luciferase reporter, luminescence, 24 h | AID 485297 | Potency, µM (series often up to 9.22 µM), inactives show at the top dose activation, negative = inhibition, hits mostly activators; also: % of control where 0% means no effect; nearly all actives have a fitted effect of over 60% in size
#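 Cell-based reporter: Huh7 stable for Rab9 promoter-driven luciferase, plated in reduced-serum medium with 10% FBS at 1500 cells/well, compound-treated 24 h at 37 °C, luminescence read after 10 min reagent.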
# SMN2 splice up = SMN2 splice variant enhancement; HEK293 SMN2-luciferase splicing reporter, luminescence, 30-36 h; Potency, µM (top dose mostly 46.1 µM), without a hit: top-dose activity change, positive = activation, usual class: activators; hit rate 2.8% among 210,000; AID 1458; also: % of control where 0% means no effect; nearly all actives have a fitted effect of over 55% in size
#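 qHTS luciferase splicing reporter: luminescence rises when SMN2 exon 7 is included in transfected HEK293 cells. Compound exposure lasted 30-36 h at 37C, with 4.5 mM final sodium butyrate as control, followed by a ONE-Glo read.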
# ELG1 genotoxic = genotoxicity induction in ELG1-luciferase HEK293T cells; HEK293T ELG1-luciferase reporter, luminescence, 16 h; Potency, µM (top dose mostly 46 µM), for inactives: at the highest dose activity change, positive = activation, hits mostly activators; hit rate 1.3% among 330,000; AID 504466; also: % of control where 0% means no effect; nearly all actives have a fitted effect of over 60% in size
#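 Genotoxicity was scored as increased ELG1-luciferase reporter signal, measured by ONE-Glo luminescence (30 min, room temperature). Compound or vehicle exposure of the HEK293T reporter cells lasted 16 hr at 37°C.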
# FLuc counter = firefly luciferase modulation, counter-screen for miR-21 project | hit rate 6.9% among 360,000 | Potency, µM (highest dose often 57.5 µM), for the others: at the top dose activity change, negative = inhibition, hits mostly inhibitors | purified FLuc, Km substrates, luminescence inhibition | P08659;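 also: plate controls were vehicle for no effect and reference inhibitor for full effect; nearly all actives have a fitted effect of over 55% in size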
# Target sequence (P08659 whole entry, looked up): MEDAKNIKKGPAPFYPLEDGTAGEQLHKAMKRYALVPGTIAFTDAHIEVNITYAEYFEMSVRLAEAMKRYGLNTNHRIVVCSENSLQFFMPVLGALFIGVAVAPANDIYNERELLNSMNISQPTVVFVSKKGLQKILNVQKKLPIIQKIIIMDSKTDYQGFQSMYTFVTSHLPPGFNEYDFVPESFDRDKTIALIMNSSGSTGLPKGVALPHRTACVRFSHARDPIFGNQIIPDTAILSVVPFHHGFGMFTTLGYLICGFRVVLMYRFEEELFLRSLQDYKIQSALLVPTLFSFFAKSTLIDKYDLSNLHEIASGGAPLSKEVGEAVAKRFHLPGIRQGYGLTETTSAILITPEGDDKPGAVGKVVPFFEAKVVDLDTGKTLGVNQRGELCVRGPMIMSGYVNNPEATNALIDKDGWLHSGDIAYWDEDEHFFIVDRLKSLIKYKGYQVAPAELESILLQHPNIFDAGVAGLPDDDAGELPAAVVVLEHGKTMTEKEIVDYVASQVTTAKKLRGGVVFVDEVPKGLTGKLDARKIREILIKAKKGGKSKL
#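 Purified P. pyralis luciferase (10nM final) with 10uM D-luciferin and 10uM ATP (Km levels) in 50mM Tris acetate pH 7.5, 10mM Mg acetate, 0.01% Tween-20, 0.05% BSA; qHTS 6-point titration, ~60 µM downward; luminescence read.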
# NPC1 promoter act = activates the NPC1 promoter; Huh7 NPC1 promoter luciferase reporter, 24 h; AID 485313; hit rate 2.4% among 320,000; Potency, µM (series often up to 9.22 µM), without a hit: at the top dose activation, actives largely listed as activators; also: % of control where 0% means no effect; nearly all actives have a fitted effect of over 60% in size
#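 Quantitative HTS used a cell-based reporter: Huh7 cells stably bearing the NPC1 promoter upstream of luciferase were treated with compounds for 24 h, and promoter activation was read as luminescence.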
# * = called active by the depositor; ? = inconclusive; nt = no result shown; [ ] = another dose, or the depositor's remark. Calls follow the shape of the dose curve; as a rule, active = well fitted curve in the direction sought with a large enough effect; inconclusive = small, poorly fitted or top-dose-only effect, or another doubt; inactive = no such curve, though single readings can be large; an effect the other way counts as inactive or inconclusive. Potency is read from the fitted curve at half-maximal effect.
SMILES,Luc counter,Rab9 promoter act,SMN2 splice up,ELG1 genotoxic,FLuc counter,NPC1 promoter act
O=C(Cn1nnc(-c2ccc(N3CCOCC3)cc2)n1)N1CCOCC1,nt,26.7%,nt,13.9%,10.7µM*,?
CCc1ccc(-n2c(=O)c3c4c(sc3n(CC(=O)c3ccc(F)cc3)c2=O)CCC4)cc1,nt,nt,-2.1%,nt,-6.2%,nt
O=[N+]([O-])c1nn(-c2ccc3c(c2)OCCO3)n(O)c1=NCc1ccccc1Cl,-15.6%,?,12.6µM*,?,6.01µM*,?
O=C(Nc1ccon1)c1ccc2c(c1)OCO2,-9.2%,?,?,?,?,27.3%
O=C(Nc1ccc(N2CCCC2)c(Cl)c1)c1cccnc1,-1.2%,2.82µM*,15.8µM*,5.0%,12µM*,3.16µM*
O=C(NCCc1ccc(Cl)cc1)C(=O)NCC(c1ccco1)S(=O)(=O)c1ccc(Cl)cc1 (stereo not given),nt,nt,nt,nt,-0.6%,nt
CC1=N/C(=C\c2ccc(OC(C)C)cc2)C(=O)N1c1ccc(C(=O)O)cc1,0.1%,-3.6%,-8.8%,5.5%,12µM*,0.2%
Cc1ccc2nc(-c3ccc(SCC(=O)N4CCc5ccccc54)nc3)[nH]c2c1,-10.8%,3.16µM*,11.2µM*,0.4%,0.269µM*,3.55µM*
CCOc1cnc(-c2c(-c3c(F)cccc3Cl)noc2C)o1,6.1%,-4.1%,-67.9%,0.9%,3.8%,-4.6%
O=C(NCCc1ccc(Cl)cc1)c1cccn1-c1nnc(N2CCCC2)s1,nt,nt,nt,nt,-0.1%,nt
Cc1nc2ccc(NC(=S)NC3CCCCC3)cc2nc1C,-2.4%,3.55µM*,16.9%,6.4%,16.9µM*,?
CCOC(=O)c1ccc2c(c1)[nH]c(=S)n2CC,-2.1%,?,nt,20.6µM*,19µM*,18.4%
O=C(N/N=C/c1c[nH]c2ccccc12)c1sc2ccccc2c1Cl,-1.2%,?,?,?,12µM*,11.6%
C/C(=C\C[Si](C)(C)C)CC[C@H](O)C1=CCCCC1=O,1.1%,nt,-6.9%,nt,nt,nt
O=C(NCc1ccc(F)cc1Cl)c1cc(=O)[nH]c2ccc(S(=O)(=O)N3CCCCC3)cc12,nt,nt,nt,nt,-5.4%,nt
Cc1ccc2c(c1)COc1c3ccc(C(=O)N[C@@H](C)CO)cc3nn1-2,nt,2.24µM*,nt,?,3.38µM*,1.58µM*
Cc1cc(C(=O)Nc2ccc3c(c2)OCO3)cs1,?,1.26µM*,12.6µM*,7.31µM*,4.78µM*,1.78µM*
COc1ccc(NC(=O)c2cccnc2)cc1,nt,12.0%,nt,9.9%,-1.9%,0.6%
COc1cccc(-c2cc3nc(-c4ccccc4)cc(=O)n3[nH]2)c1,nt,0.3%,nt,?,12µM*,-11.0%
O=c1[nH]c(=O)c2nc(-c3ccc(Cl)cc3)cnc2[nH]1,-1.9%,0.5%,-4.6%,11.9%,16.9µM*,-2.4%
Cc1cc(N)n(-c2ccccc2C)n1,0.0%,0.6%,9.6%,-0.4%,-1.5%,0.2%
COC(=O)C1CCN(C(=O)CCCOc2ccccc2)CC1,-7.3%,2.24µM*,nt,2.59µM*,4.78µM*,?
O=C(CSc1ccccc1)N1CCc2c([nH]c3ccccc23)C1c1ccc(Cl)cc1 (stereo not given),nt,nt,nt,nt,0.0%,nt
NC1=NC(=Nc2ccc(Br)cc2)c2ccccc21,-4.5%,-10.7%,-3.3%,?,8.49µM*,-5.1%
COc1ccc(OC)c(S(=O)(=O)NCc2ccc3c(c2)CCN3C(=O)c2cccc(C)c2)c1,nt,nt,nt,nt,-2.3%,nt
SMILES,Luc counter,Rab9 promoter act,SMN2 splice up,ELG1 genotoxic,FLuc counter,NPC1 promoter act
Cc1ccc(/C=C/C(=O)Nc2ccc(S(=O)(=O)Nc3ncccn3)cc2)cc1,2.5%,0.4%,-1.9%,7.1%,9.53µM*,-5.2%
Cc1cccc(CNc2ncnc3ccc(-c4c(C)noc4C)cc23)c1,-2.5%,nt,5.62µM*,nt,nt,nt
CCOCCCn1c(SCC(=O)Nc2ccc(C)cc2)nc2ccccc2c1=O,nt,nt,nt,nt,-8.4%,nt
COc1cccc(C(=O)Nc2nnc(C3CCCO3)s2)c1 (stereo not given),-1.1%,2.24µM*,11.2µM*,?,15.1µM*,2.82µM*
CSc1ccc(CCNC(=O)C(C)n2c(C)c3cnn(-c4ccccc4)c(=O)c3c2C)cc1 (stereo not given),nt,nt,-24.8%,nt,0.9%,nt
COCCCNC(=O)C1CCN(c2nc3ccc(C)cc3[nH]2)CC1,nt,nt,nt,nt,0.9%,nt
CCOC(=O)C1CCN(C(=O)CCCOc2ccccc2)CC1,-6.3%,?,30.1%,?,9.53µM*,?
O=C(Nc1nc2ccccc2[nH]1)c1ccc(OC(F)F)cc1,nt,0.282µM*,nt,1.46µM*,0.536µM*,0.126µM*
O=C(NC1CCCCC1)c1cccc(OCc2ccccc2)c1,nt,2.5%,nt,-5.0%,0.7%,-1.9%
O=C(Nc1ccccc1)c1ccc(NCC2CCCO2)c([N+](=O)[O-])c1 (stereo not given),-1.4%,?,17.8µM*,13.8%,?,?
C=CCn1cccc(C(=O)Nc2ccc(OC)c(OC)c2)c1=O,-3.5%,3.2%,-16.5%,9.0%,?,12.5%
Cc1ccc2nc(/C(C#N)=C\c3cc(O)ccc3[N+](=O)[O-])[nH]c2c1,0.3%,-0.4%,3.5%,1.5%,19µM*,-0.9%
COc1ccc(C2Nc3cccc4cccc(c34)N2)cc1,-2.2%,-2.2%,-4.5%,2.4%,?,12.9%
CNc1nnc(CSc2nc3ccccc3s2)s1,-1.9%,?,?,?,?,24.4%
N/C(=N\OC(=O)c1csnn1)c1ccc(C(F)(F)F)cc1,nt,?,nt,13.1%,19µM*,?
COc1ccc(OCCOC(=O)c2cccs2)cc1,-10.4%,-8.4%[1.84 µM],0.1%,23.1µM*,16.9µM*,1.3%
CCOC(=O)c1c(NC(=O)c2nc(S(C)(=O)=O)ncc2Cl)sc(C(C)=O)c1C,nt,nt,0.3%,nt,-19.2%,nt
Cc1ccc(C(=O)NCC(c2ccc3c(c2)OCO3)N2CCN(c3ccc(F)cc3)CC2)cc1 (stereo not given),nt,nt,nt,nt,-2.9%,nt
Cc1ccc(C)c(N2CCN(S(=O)(=O)c3ccc(-c4cc(C(F)(F)F)on4)s3)CC2)c1,nt,nt,nt,nt,-4.8%,nt
CC[n+]1c(/C=C/c2ccc(N(C)C)cc2)ccc2ccccc21,8.91µM*,-51.0%,-115.9%,2.9%,?,-28.4%
CC(C)CCNC(=O)C(=O)Nc1ccccc1,-7.7%,1.58µM*,?,?,?,3.55µM*
CC(C)(C)c1ccc(C(=O)CS(=O)(=O)c2ccccc2)cc1,-0.9%,0.891µM*,3.3%,?,2.13µM*,1.41µM*
Cc1ccc(Cn2c(-c3ccccc3)nc3ccccc32)cc1,nt,nt,-16.9%,nt,?,nt
